The record followed here is PubChem BioAssay.

Test [1] relates to Plasmodium falciparum Sir2 (PF13_0152, Sir2A). Nature of the test: pfSir2 binders on small-molecule microarrays, primary screen, biochemical, small-molecule microarray, 635 nm fluorescence (AID 1098).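 Also: score merges spot fluorescence intensity with its signal-to-noise ratio.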 The following applies: small-molecule microarray binding, fluorescence 635 nm; higher = more signal.
The nature of test [2]: small-molecule microarray binders of probe aDKK1, primary screen, biochemical, biotinylated probe, 635/667 nm fluorescence (AID 1099).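 Also: score merges 667nm spot fluorescence with signal to noise across triplicate slides.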 The following applies: higher = more signal.
The nature of test [3]: small-molecule microarray binders of probe aCHRDL2, primary screen, biochemical, biotinylated probe, 635/667 nm fluorescence (AID 1100). The following applies: higher = more signal.
A short description of test [4]: splicing luciferase reporter signal modulators, primary screen, spliceosome inhibition project, cell-based, HEK293, splice +/- reporter (AID 1101).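 Also: HEK293 cells carrying a splicing-competent luciferase reporter gene; test concentration not given here.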 The following applies: luminescence, 24 h, higher = more signal, called active from +8 up or from −8 down. (In general: In a reporter assay the amount or activity of a reporter protein is the signal.)
For test [5], the target named is Fibroblast growth factor 10 (Homo sapiens) (UniProt O15520). The test is described as follows: FGF10 binders on small-molecule microarrays, primary screen, biochemical, small-molecule microarray, 635 nm fluorescence (AID 1102). The following applies: FGF10 binding, fluorescence 635 nm, higher = more signal.
Sequence of Fibroblast growth factor 10 (Homo sapiens) (O15520 whole entry, looked up): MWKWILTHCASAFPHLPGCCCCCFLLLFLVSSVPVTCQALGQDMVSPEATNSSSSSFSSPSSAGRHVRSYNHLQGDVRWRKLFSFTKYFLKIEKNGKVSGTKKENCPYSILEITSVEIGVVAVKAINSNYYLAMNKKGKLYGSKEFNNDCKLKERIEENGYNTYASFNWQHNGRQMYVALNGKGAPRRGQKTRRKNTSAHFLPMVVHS
Test [6] concerns glycogen synthase kinase-3 (GSK3A per assay name; protocol says GSK3B). The test is described as follows: GSK3 binders on small-molecule microarrays, primary screen, biochemical, small-molecule microarray, 635 nm fluorescence, GSK3A (AID 1103). Also: the record names both GSK3A and GSK3B. The following applies: small-molecule microarray binding, fluorescence 635 nm; higher = more signal.
The target in test [7] is Epidermal growth factor receptor (Homo sapiens) (UniProt P00533). Nature of the test: EGFR binders on small-molecule microarrays, primary screen, biochemical, small-molecule microarray, 635 nm fluorescence (AID 1104).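 Also: score merges 667 nm emission intensity with spot signal to noise over triplicate slides.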 The following applies: EGFR binding, higher = more signal.
Sequence of Epidermal growth factor receptor (Homo sapiens) (P00533 whole entry, looked up): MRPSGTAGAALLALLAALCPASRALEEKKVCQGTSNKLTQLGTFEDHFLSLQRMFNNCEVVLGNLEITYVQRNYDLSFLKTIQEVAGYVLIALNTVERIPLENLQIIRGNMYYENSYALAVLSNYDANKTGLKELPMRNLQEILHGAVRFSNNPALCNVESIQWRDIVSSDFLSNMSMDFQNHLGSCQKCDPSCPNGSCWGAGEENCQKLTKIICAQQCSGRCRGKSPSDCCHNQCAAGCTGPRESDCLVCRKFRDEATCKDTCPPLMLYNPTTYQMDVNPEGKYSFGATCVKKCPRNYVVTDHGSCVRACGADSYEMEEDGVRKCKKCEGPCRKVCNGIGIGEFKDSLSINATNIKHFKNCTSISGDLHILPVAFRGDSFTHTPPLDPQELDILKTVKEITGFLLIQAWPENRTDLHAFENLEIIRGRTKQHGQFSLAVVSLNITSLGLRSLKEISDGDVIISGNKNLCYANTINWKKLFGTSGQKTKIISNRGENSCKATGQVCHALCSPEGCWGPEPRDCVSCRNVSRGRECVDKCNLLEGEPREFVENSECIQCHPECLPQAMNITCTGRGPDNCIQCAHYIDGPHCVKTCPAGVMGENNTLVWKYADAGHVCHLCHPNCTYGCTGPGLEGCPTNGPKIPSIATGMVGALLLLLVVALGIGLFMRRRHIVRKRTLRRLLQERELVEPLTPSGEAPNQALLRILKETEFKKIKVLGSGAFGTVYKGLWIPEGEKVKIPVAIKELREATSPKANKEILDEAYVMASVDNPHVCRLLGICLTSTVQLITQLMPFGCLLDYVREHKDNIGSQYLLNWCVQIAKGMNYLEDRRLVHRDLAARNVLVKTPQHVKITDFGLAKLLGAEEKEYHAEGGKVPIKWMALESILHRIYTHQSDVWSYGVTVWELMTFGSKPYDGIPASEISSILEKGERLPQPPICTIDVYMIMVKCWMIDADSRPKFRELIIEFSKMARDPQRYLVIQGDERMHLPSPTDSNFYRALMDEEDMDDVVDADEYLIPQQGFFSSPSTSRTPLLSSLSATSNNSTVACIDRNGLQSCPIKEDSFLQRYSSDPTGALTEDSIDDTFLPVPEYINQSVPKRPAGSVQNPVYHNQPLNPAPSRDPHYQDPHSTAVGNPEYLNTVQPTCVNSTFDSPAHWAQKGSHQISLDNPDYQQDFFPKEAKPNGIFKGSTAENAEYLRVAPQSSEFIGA
Test [8] addresses Follistatin-related protein 3 (Homo sapiens) (UniProt O95633). The test is described as follows: FSTL3 binders on small-molecule microarrays, primary screen, biochemical, small-molecule microarray, 635 nm fluorescence (AID 1105).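 Also: score merges emission near 667 nm and signal to noise per printed spot across three slides.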 The following applies: FSTL3 binding, higher = more signal.
The target of test [9] is Dickkopf-related protein 1 (Homo sapiens) (UniProt O94907). The test is described as follows: DKK1 binders on small-molecule microarrays, primary screen, biochemical, small-molecule microarray, 635 nm fluorescence scan (AID 1106).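 Also: score merges emission near 667 nm with signal to noise over three replicate slides.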 The following applies: DKK1 binding, higher = more signal.
Sequence of Dickkopf-related protein 1 (Homo sapiens) (O94907 whole entry, looked up): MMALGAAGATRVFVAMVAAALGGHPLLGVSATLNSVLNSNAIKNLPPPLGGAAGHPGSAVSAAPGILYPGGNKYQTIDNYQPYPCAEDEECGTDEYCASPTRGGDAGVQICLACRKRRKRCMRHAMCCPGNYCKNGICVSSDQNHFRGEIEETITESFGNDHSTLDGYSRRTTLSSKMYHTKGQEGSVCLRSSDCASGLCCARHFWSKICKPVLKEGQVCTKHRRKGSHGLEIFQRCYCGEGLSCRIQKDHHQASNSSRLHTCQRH
Test [10] deals with Inhibin beta A chain (activin A). The test is described as follows: INHBA (activin A) binders on microarrays, primary screen, biochemical, small-molecule microarray, 635 nm fluorescence scan (AID 1107).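 Also: mouse activin A protein probed at 4.33 µg/mL on printed slides; score merges bound-protein fluorescence near 667 nm with spot signal-to-noise.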 The following applies: small-molecule microarray binding, higher = more signal.
For test [11], the system named is Human papillomavirus type 1a protein E7 (residues 44-93). Nature of the test: HPV1a E7 fragment binders on microarrays, primary screen, biochemical, small-molecule microarray, residues 44-93, 635 nm fluorescence (AID 1108).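 Also: E7 fragment applied at 1 µg/mL in TBST for 1 h at 4 C; score combines spot fluorescence with its signal to noise ratio.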 The following applies: small-molecule microarray binding, fluorescence 635 nm; higher = more signal.
Test [12] is described as follows: modulators of HCV replicon luciferase signal, primary screen, HCV replication inhibitor project, Huh7 cells, luciferase reporter (AID 1109).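 Also: huh7 hepatoma cells harbouring a luciferase neomycin HCV replicon reporter; luciferase luminescence as measure of HCV replicon replication; test concentration not given here.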 The following applies: 48 h, higher = more signal.
The target in test [13] is Left-right determination factor 2 (Homo sapiens) (UniProt O00292). The test is described as follows: LEFTY2 binders on small-molecule microarrays, primary screen, biochemical, small-molecule microarray, 635 nm fluorescence scan (AID 1110). The following applies: LEFTY2 binding, higher = more signal.
Sequence of Left-right determination factor 2 (Homo sapiens) (O00292 whole entry, looked up): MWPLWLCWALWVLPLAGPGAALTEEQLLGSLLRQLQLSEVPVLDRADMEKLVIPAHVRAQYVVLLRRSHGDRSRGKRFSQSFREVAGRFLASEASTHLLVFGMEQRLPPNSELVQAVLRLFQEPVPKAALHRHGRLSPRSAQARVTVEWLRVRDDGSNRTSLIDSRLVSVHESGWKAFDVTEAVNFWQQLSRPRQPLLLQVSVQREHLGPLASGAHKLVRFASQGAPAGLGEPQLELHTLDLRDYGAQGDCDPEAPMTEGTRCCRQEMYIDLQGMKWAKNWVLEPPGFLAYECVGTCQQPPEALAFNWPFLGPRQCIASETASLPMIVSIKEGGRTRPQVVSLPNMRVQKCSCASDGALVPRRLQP
Test [14] has as its target Calmodulin-1 (Homo sapiens) (UniProt P0DP23). The test is described as follows: CALM1 binders on microarrays, EGTA buffer, profiling panel, biochemical, small-molecule microarray, Cy5-labelled CALM1 (AID 1111).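 Also: labelled calmodulin applied in Tris saline Tween buffer holding calcium plus EGTA and DTT.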 The following applies: Cy5-CALM1 binding fluorescence, higher = more signal.
Test [15] has the same target. Nature of the test: calcium-bound CALM1 binders on microarrays, profiling panel, artefact control for SMM control-protein annotation, biochemical, small-molecule microarray, Cy5-labelled CALM1, plus calcium (AID 1112).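 Also: score merges spot fluorescence with signal to noise from triplicate slides.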 The following applies: Cy5-CALM1 binding fluorescence, higher = more signal.
The nature of test [16]: small-molecule microarray binders of probe aWnt5a, primary screen, biochemical, biotinylated probe, 635/667 nm fluorescence (AID 1113).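 Also: score merges 667 nm fluorescence intensity with signal-to-noise per printed feature.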 The following applies: higher = more signal.
Test [17] is described as follows: small-molecule microarray binders of probe aShh, primary screen, biochemical, biotinylated probe, 635/667 nm fluorescence (AID 1114).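 Also: probe is biotin-labelled aShh protein from a stem cell growth factor screen; measures binding of labelled protein to compounds printed on the slide; score merges feature fluorescence at 667 nm with signal-to-noise.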 The following applies: higher = more signal.
A short description of test [18]: small-molecule microarray binders of probe aNog, primary screen, biochemical, biotinylated probe, 635/667 nm fluorescence (AID 1115).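 Also: probe is biotinylated aNog protein used at 0.15 µg/mL for 1 h at 4 C; z-score combines 667 nm fluorescence of each spot with its signal to noise.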 The following applies: higher = more signal.
The target of test [19] is Torsin-1A-interacting protein 1 (Homo sapiens) (UniProt Q5JTV8). Nature of the test: LAP1 binders from COS7 cell lysate, primary screen, small-molecule microarray, 635/667 nm fluorescence (AID 1116). The following applies: COS7-hLAP1 lysate binding, 635 nm fluorescence, higher = more signal.
Sequence of Torsin-1A-interacting protein 1 (Homo sapiens) (Q5JTV8 whole entry, looked up): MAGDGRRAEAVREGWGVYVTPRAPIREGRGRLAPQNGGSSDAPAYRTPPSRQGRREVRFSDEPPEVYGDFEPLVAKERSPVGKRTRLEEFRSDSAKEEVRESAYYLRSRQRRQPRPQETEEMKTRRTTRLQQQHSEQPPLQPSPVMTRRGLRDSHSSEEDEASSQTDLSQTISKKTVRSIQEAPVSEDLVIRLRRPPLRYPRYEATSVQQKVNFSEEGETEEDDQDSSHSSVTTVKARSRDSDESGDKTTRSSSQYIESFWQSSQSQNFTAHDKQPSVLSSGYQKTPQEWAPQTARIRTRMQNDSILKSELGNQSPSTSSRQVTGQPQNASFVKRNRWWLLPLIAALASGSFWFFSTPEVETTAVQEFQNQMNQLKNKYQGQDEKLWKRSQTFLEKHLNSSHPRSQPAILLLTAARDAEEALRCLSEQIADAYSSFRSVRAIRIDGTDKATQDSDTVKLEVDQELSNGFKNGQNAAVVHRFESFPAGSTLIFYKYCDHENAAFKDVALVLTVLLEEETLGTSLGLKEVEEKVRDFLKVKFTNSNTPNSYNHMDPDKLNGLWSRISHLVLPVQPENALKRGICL
The target of test [20] is Alpha-bungarotoxin (Bungarus multicinctus) (UniProt P60615). Nature of the test: alpha-bungarotoxin binders on microarray, profiling panel, artefact control for SMM control protein annotation, biochemical, small-molecule microarray, Alexa647 label, 635/667 nm fluorescence (AID 1117). The following applies: alpha-BTX-A647 binding fluorescence, higher = more signal.
Sequence of Alpha-bungarotoxin (Bungarus multicinctus) (P60615 whole entry, looked up): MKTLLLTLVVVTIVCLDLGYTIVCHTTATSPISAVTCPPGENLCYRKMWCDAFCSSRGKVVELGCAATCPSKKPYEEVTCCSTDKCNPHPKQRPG

“And” between values parts separate entries of the source, which are not always exact repeats. Identical values can stand only once. The source made the active and inactive calls.

Sequence of Follistatin-related protein 3 (Homo sapiens) (O95633 whole entry, looked up): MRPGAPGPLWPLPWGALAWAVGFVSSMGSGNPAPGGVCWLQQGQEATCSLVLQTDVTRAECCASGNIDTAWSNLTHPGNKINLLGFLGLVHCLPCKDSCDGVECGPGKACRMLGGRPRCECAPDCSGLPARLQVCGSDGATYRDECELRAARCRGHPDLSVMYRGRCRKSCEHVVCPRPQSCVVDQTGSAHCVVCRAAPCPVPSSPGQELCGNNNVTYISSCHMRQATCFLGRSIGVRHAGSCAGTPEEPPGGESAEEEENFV

On to `C[N+](C)(C)CCCCCCNC(=O)[C@@H]1C[C@@H]2C(=O)N[C@@H](CCCC[N+](C)(C)C)C(=O)N2[C@@H]1c1ccc(O)cc1`, for which the composite z-score in [1] is 0.892 and 0.579; in [2] it was -0.126 and -0.175; in test [3], 0.229 and 0.305; in [5], 0.606 and 0.803; in [6], -0.115 and 0.255; in test [7], 0.0444 and -0.539. Besides, the composite z-score in test [8] was 0.8 and 0.827; in test [9], 1.11 and 0.869; in test [10], 0.908 and 0.391; in test [11] it was -0.259 and 0.575; in test [13], 0.515 and 0.0005; in test [14], -0.529 and -0.759. Also, the composite z-score in test [15] is 0.458 and -0.85; in test [16], -0.144 and -0.13; in test [17], -0.304 and -0.221; in test [18], -0.0281 and -0.295; in [19], 2.61 and 0.23; in [20], -0.137 and 0.0818. Further, the z-score in [4] was -0.0316 (inactive) and 0.431 (inactive); in test [12] it was -0.0888 and 0.51.

Consider `C=C[C@@H](OC)[C@H](O)c1ccc(OCCO)cc1`, for which the composite z-score in [1] is 1.43 and -0.202; in test [2], 0.644 and -0.649; in test [3] it was 0.75 and 0.283; in [5], -0.72 and -1.24; in [6], -0.586 and -1.15; in test [7], -1.55 and -0.957. For the same compound, the composite z-score is -0.782 and -0.109 in test [8]; -1.06 and -0.955 in test [9]; -0.294 and -1.79 in test [10]; -0.796 and -1.11 in test [11]; -1.42 and -0.132 in test [13]; -1.29 and -0.831 in test [14]. For the same compound, the composite z-score is -0.778 and -0.247 in [15]; -0.298 and -0.242 in test [16]; -0.221 and -0.138 in test [17]; -0.501 and -0.393 in test [18]; 0.91 and -0.0877 in [19]; -0.7 and -0.37 in test [20]. The z-score was -0.462 (inactive) and -2.83 (inactive) in test [4]; 0.241 and -0.0944 in test [12].

On to `CC(CO)N1C(=O)[C@@H]2C3C(=O)OCCC=C[C@H]3OC23C=CCN(c2ccc4ccccc4c2)C(=O)[C@@H]13` (stereo not given in full), for which the composite z-score was 0.971 and 0.0013 in [1]; 0.0565 and -0.627 in [2]; 0.691 and -0.64 in test [3]; -0.773 and -0.238 in test [5]; -0.236 and -0.0124 in test [6]; -1.06 and -0.897 in test [7]. Also, the composite z-score in test [8] was -0.352 and 0.329; in test [9] it was -1.6 and -0.929; in test [10], 0.665 and 0.142; in [11], 1.24 and -0.698; in test [13], -1.21 and 0.0157; in test [14], -0.482 and -1.21. Moreover, the composite z-score is 0.0293 and -1.1 in [15]; -0.203 and -0.183 in test [16]; 0.0141 and -0.824 in test [17]; 0.304 and -0.61 in test [18]; 2.61 and 1.05 in [19]; -0.69 and -0.343 in [20]. Moreover, the z-score in [4] was 0.132 (inactive) and 0.555 (inactive); in test [12] it was -0.466 and -0.213.

For the compound `C=CCN(C(=O)C1N(c2ccc(CCO)cc2)C(=O)C2C(C(=O)O)C3C=CC21O3)c1ccc(OC)cc1` (stereo not given), the composite z-score was 1.07 and -0.0141 in test [1]; -0.0654 and -0.638 in test [2]; 0.581 and 0.683 in [3]; -0.0665 and -1.53 in test [5]; -0.313 and -1.1 in test [6]; -1.33 and -1.47 in [7]. Further, the composite z-score is -1.01 and -0.528 in [8]; -1.35 and -0.641 in [9]; -2.09 and -3.41 in test [10]; -0.178 and -3.84 in test [11]; -1.59 and -1.27 in test [13]; -0.394 and -0.181 in test [14]. The composite z-score in test [15] was -0.702 and 0.0188; in test [16], -0.154 and -0.285; in test [17] it was 0.0899 and -0.239; in test [18], -0.172 and 0.0343; in test [19] it was -0.447 and 0.206; in test [20], -0.102 and -0.62. The z-score was 0.119 (inactive) and -0.374 (inactive) in [4]; 0.174 and 0.383 in test [12].
